Activity calls are given as the source filed them.

Experimental findings from PubChem BioAssay are described below.

Experiment [1] has as its system PRMT1 (protein arginine N-methyltransferase 1). The experiment can be described thus: PRMT1 binders on small-molecule microarrays, primary screen, biochemical, small-molecule microarray, 635 nm fluorescence (AID 1088).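 Note: binding of Prmt1 protein to compounds spotted on small-molecule microarray slides.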 The following applies: small-molecule microarray binding, higher = more signal.
Experiment [2] in a line: yeast growth modulation, basal conditions, primary screen, YJM789 clinical isolate, OD600, 24 h (AID 1089).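 Note: growth of clinical yeast isolate S. cerevisiae YJM 789 seeded 1000 cells per well; test concentration not given here.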 The following applies: S. cerevisiae YJM789 growth, higher = more signal, called active from +8 up or from −8 down.
The nature of experiment [3]: fission yeast growth modulation, primary screen, strain 972, OD600, 24 h, no modulator (AID 1090).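 Note: basal condition with compound alone and no growth modifier present; test concentration not given here.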 The following applies: S. pombe 972 growth, higher = more signal, called active from +8 up or from −8 down.
Experiment [4] is described as follows: S. cerevisiae growth modulation with rapamycin, primary screen, strain BY4716, OD600, 96 h (AID 1091). Note: test concentration not given here. The following applies: higher = more signal, called active from +8 up or from −8 down.
In experiment [5] the target is Torsin-1A-interacting protein 2 (Homo sapiens) (UniProt Q8NFQ8). The experiment can be described thus: LULL1 binders on small-molecule microarray, primary screen, cell lysate, human LULL1 lysate, 635/667 nm fluorescence (AID 1092).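 Note: probe is lysate of COS7 cells overexpressing human LULL1; score merges per-feature 667 nm fluorescence with signal-to-noise.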 Conditions: hLULL1 lysate binding, 635 nm fluorescence, higher = more signal.
Experiment [6] in a line: E. coli growth modulation, two-sided OD650, primary screen, E. coli filamentation project, strain DRC41, 24 h (AID 1093).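 Note: MC1000 strain lacking acrAB efflux and sulA so SOS filamentation is blocked; test concentration not given here.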 The following applies: OD650, 24 h, higher = more signal, called active from +8 up or from −8 down.
Experiment [7] in a line: small-molecule microarray binders of probe aLefty2, primary screen, biochemical, biotinylated probe, 635/667 nm fluorescence (AID 1094).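 Note: score merges spot fluorescence near 667 nm with spot signal-to-noise ratio.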 Conditions: higher = more signal.
In experiment [8] the test system is Noggin (protein binding on small-molecule microarray). The experiment can be described thus: Noggin binders on small-molecule microarray, primary screen, biochemical, 635/667 nm fluorescence (AID 1095).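 Note: score merges 667 nm feature fluorescence with signal to noise over triplicate slides.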 The following applies: 635 nm fluorescence, higher = more signal.
The target of experiment [9] is Neurogenic locus notch homolog protein 3 (Homo sapiens) (UniProt Q9UM47). The experiment is described as follows: NOTCH3 binders on small-molecule microarray, primary screen, biochemical, 635/667 nm fluorescence (AID 1096). The following applies: NOTCH3 binding, 635 nm fluorescence, higher = more signal.
A short description of experiment [10]: small-molecule microarray binders of probe aEGFR, primary screen, biochemical, biotinylated probe, 635/667 nm fluorescence (AID 1097).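 Note: probe is a biotinylated anti-EGFR antibody binding compounds printed on slides; score combines fluorescence near 667 nm and signal to noise of each spot.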 The following applies: higher = more signal.

Chain of Torsin-1A-interacting protein 2 (Homo sapiens) (Q8NFQ8 whole entry, looked up): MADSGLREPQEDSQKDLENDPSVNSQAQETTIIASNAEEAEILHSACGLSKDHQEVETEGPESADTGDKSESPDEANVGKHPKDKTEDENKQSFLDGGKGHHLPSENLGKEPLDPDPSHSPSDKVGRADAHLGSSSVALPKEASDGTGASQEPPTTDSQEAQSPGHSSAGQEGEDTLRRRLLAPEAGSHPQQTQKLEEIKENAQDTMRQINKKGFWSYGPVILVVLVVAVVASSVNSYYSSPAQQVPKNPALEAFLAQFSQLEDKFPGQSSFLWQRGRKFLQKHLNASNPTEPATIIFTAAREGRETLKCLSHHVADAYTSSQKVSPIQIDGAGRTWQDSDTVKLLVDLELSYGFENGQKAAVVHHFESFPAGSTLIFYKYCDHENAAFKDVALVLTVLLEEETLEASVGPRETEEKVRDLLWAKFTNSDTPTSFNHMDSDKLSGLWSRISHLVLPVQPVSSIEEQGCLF
Chain of Neurogenic locus notch homolog protein 3 (Homo sapiens) (Q9UM47 whole entry, looked up): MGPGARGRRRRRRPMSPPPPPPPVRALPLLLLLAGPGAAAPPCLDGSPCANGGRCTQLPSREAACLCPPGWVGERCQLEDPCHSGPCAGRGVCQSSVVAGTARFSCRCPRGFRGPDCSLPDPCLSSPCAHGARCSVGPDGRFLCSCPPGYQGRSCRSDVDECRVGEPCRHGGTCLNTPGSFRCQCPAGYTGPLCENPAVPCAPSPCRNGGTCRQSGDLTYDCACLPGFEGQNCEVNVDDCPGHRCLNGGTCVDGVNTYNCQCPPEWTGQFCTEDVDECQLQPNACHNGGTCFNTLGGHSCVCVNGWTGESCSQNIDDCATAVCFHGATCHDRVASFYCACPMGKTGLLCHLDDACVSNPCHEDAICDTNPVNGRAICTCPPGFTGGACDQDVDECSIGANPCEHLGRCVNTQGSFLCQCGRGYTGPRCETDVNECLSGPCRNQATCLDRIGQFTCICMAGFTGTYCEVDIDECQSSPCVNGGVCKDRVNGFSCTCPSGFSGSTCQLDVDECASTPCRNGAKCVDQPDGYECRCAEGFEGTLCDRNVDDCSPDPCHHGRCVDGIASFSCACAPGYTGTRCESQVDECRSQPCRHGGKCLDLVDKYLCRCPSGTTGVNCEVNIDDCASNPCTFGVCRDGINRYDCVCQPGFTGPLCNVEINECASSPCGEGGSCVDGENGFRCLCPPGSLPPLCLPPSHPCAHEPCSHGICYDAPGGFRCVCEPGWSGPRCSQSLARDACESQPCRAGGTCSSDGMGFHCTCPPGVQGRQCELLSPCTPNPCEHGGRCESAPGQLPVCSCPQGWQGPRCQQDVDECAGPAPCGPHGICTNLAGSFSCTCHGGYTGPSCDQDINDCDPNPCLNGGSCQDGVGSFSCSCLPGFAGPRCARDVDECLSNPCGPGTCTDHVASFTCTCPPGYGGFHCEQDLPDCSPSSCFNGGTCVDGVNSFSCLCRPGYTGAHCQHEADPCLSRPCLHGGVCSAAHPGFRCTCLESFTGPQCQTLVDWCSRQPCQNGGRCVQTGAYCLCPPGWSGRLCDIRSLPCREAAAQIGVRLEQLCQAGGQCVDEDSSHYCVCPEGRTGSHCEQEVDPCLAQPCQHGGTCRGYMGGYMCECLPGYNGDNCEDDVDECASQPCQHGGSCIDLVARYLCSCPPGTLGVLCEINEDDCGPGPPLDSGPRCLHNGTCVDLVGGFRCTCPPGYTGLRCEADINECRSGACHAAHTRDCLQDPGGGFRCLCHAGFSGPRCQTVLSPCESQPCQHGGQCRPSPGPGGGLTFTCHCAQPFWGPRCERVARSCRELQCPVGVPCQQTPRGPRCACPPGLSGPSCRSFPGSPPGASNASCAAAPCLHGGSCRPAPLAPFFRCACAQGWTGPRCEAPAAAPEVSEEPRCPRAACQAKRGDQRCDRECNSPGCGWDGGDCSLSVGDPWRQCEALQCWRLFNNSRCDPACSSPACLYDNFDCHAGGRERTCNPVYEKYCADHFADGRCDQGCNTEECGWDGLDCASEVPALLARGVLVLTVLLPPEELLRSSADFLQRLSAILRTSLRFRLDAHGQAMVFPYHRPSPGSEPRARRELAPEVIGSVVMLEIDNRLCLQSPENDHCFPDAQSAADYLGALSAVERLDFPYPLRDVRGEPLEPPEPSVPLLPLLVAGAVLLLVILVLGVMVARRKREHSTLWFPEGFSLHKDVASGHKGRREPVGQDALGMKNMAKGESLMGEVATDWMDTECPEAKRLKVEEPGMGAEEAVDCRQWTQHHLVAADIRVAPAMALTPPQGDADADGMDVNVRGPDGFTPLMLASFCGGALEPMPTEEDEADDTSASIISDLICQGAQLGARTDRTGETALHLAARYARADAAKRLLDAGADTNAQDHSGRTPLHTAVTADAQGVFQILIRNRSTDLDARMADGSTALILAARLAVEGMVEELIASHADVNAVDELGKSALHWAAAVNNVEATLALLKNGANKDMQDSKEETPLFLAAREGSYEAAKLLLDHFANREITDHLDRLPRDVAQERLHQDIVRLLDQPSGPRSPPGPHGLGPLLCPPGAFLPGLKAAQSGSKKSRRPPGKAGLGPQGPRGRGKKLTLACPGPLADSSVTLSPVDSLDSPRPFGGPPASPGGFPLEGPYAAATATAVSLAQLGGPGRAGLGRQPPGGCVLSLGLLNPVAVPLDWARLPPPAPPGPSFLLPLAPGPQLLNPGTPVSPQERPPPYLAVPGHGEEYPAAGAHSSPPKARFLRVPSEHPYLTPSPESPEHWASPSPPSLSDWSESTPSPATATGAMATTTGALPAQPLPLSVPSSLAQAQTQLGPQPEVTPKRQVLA

Take `Cc1ccc(S[C@]2(C(=O)NC3CC3)CC(=O)N(C3Cc4ccccc4C3)[C@@H]2c2ccc(CO)cc2I)cc1`: the composite z-score is 0.198 in experiment [1]; 1.67 in experiment [5]; -0.0771 in experiment [7]; -0.992 in experiment [8]; -0.847 in [9]; -0.269 in [10]. The z-score in [2] is -0.192 (inactive); in experiment [3] it was -2.85 (inactive); in experiment [4], 3.27 (inactive); in experiment [6], 0.844 (inactive).

`C=CCNC(=O)[C@H]1[C@@H]2C(=O)O[C@@H](c3ccccc3)[C@@H](c3ccccc3)N2[C@@H](c2ccc(O)cc2)[C@]12C(=O)Nc1ccc(C#CCC(C(=O)OC)C(=O)OC)cc12`: the composite z-score in [1] was 0.526; in experiment [5], 1.13; in [7] it was -0.0478; in experiment [8], 0.614; in [9] it was -0.112; in experiment [10], -0.102. Moreover, the z-score is 0.357 (inactive) in [2], -0.213 (inactive) in [3], -0.836 (inactive) in experiment [4] and 1.44 (inactive) in [6].

On to `COCCOC(=O)N1C(=O)[C@@]2(c3cc(C#CCNC(N)=O)ccc31)[C@H](C(=O)Nc1nc3ccccc3s1)[C@H]1C(=O)O[C@H](c3ccccc3)[C@H](c3ccccc3)N1[C@@H]2c1ccc(O)cc1`, for which the composite z-score in experiment [1] is 1.47; in experiment [5], 1.35; in [7], -0.103; in experiment [8], 0.939; in experiment [9], 0.986; in experiment [10], 0.0654. For the same compound, the z-score was 1.45 (inactive) in [2], 1.16 (inactive) in experiment [3], 1.32 (inactive) in experiment [4] and -0.264 (inactive) in experiment [6].

Take `CCOC(=O)C[C@H]1[C@H](OC(=O)c2ccc(-c3ccccc3)cc2)[C@@H](NC(=O)C2CCCCC2)c2cc(OCCCO)ccc2N1C(=O)Cc1ccc(OC)cc1`: the composite z-score in [1] was 0.405; in experiment [5], 0.852; in [7], -0.141; in [8] it was -0.141; in [9], 0.375; in experiment [10], -0.114. The z-score in experiment [2] was -0.253 (inactive); in experiment [3], -0.0766 (inactive); in experiment [4], 0.214 (inactive); in experiment [6], -0.884 (inactive).

Take `C=CC[C@]12N=C(c3ccc(OCCCO)cc3)O[C@H]1c1ccccc1N(CCC)C2=O`: the composite z-score in experiment [1] was 1.55; in experiment [5] it was 2.96; in experiment [7], 0.15; in [8], 1.2; in [9] it was 1.11; in [10], 0.198. For the same compound, the z-score in experiment [2] was -1.42 (inactive); in experiment [3], -2.04 (inactive); in experiment [4], -1.06 (inactive); in experiment [6], 0.544 (inactive).

`OCCCc1cc[n+](Cc2cc3c(cc2Br)OCO3)cc1`: the composite z-score in experiment [1] was 0.115; in experiment [5], -0.0854; in experiment [7] it was 0.193; in [8] it was -0.617; in [9], -0.785; in experiment [10], -0.12. Moreover, the z-score in experiment [2] is -0.41 (inactive); in experiment [3], -0.688 (inactive); in experiment [4], -0.213 (inactive); in [6] it was 0.0566 (inactive).

For `CCCCC(=C=CC[C@@H](O)c1ccc(OCCO)cc1)CCO`, the composite z-score is 0.571 in experiment [1]; 1.6 in [5]; -0.135 in [7]; 0.424 in experiment [8]; -0.0085 in [9]; -0.333 in experiment [10]. For the same compound, the z-score is -0.026 (inactive) in experiment [2], -1.56 (inactive) in [3], -1.06 (inactive) in [4] and 0.639 (inactive) in experiment [6].

As for `COCCOC(=O)N1C(=O)[C@@]2(c3cc(C#CCNC(N)=O)ccc31)[C@H](C(=O)N1CCN(c3ncccn3)CC1)[C@H]1C(=O)O[C@H](c3ccccc3)[C@H](c3ccccc3)N1[C@@H]2c1ccc(O)cc1`, the composite z-score is -0.479 in experiment [1]; 1.37 in experiment [5]; -0.547 in [7]; -1.27 in experiment [8]; -0.637 in experiment [9]; -0.384 in [10]. Further, the z-score in [2] is -0.357 (inactive); in experiment [3] it was -0.562 (inactive); in experiment [4] it was 0.0816 (inactive); in experiment [6], -0.324 (inactive).

Consider `COC(=O)[C@@]1(Cc2ccc(F)cc2)[C@@H]2C(=CC(=O)[C@H]2CC(=O)C(=O)N2CCCC2)CN1C(=O)c1ccccc1`, for which the composite z-score in experiment [1] is 1.55; in [5] it was 3.6; in experiment [7], 1.34; in [8], 1.32; in experiment [9] it was 1.13; in experiment [10] it was 1.08. Further, the z-score in [2] is -0.403 (inactive); in experiment [3], 0.0239 (inactive); in [4] it was 0.413 (inactive); in [6], -0.074 (inactive).

For `C=C(CCCC)/C(=C/C[C@@H](OC(C)=O)c1cccc(OCCO)c1)c1cc(C(=O)OC)ccc1OC`, the composite z-score in experiment [1] was 1.57; in experiment [5] it was 0.709; in [7] it was -0.0524; in experiment [8], 0.656; in experiment [9], 0.0716; in experiment [10] it was -0.0698. Also, the z-score in experiment [2] was -0.397 (inactive); in experiment [3] it was 0.86 (inactive); in experiment [4], -0.709 (inactive); in experiment [6], 0.236 (inactive).

Take `CC(C)N1C(=O)[C@@]2(Cc3ccccc31)c1ccccc1C(=O)N(Cc1ccccc1)[C@H]2c1ccc(CO)cc1`: the composite z-score in experiment [1] was -0.0364; in [5] it was 0.0342; in experiment [7] it was -0.578; in experiment [8], 0.209; in experiment [9], -0.508; in [10], -0.424. For the same compound, the z-score is 1.43 (inactive) in experiment [2], 0.555 (inactive) in [3], -0.204 (inactive) in experiment [4] and 0.365 (inactive) in experiment [6].

With `COC(=O)C(CC#Cc1ccc2c(c1)[C@]1(C(=O)N2)[C@H](C(=O)N2CCN(c3ncccn3)CC2)[C@H]2C(=O)O[C@H](c3ccccc3)[C@H](c3ccccc3)N2[C@@H]1c1ccc(O)cc1)C(=O)OC`, the composite z-score in [1] is 1.53; in [5], 3.25; in experiment [7], 0.759; in experiment [8], 1.73; in experiment [9] it was 1.01; in experiment [10], 1.05. The z-score in experiment [2] is 1.04 (inactive); in [3] it was 1.1 (inactive); in experiment [4], 0.183 (inactive); in experiment [6], -0.333 (inactive).

Turning to `COC(=O)[C@H]1N=C(c2ccc(OCCCO)cc2)O[C@H]1c1ccccc1N=[N+]=[N-]`, the composite z-score in experiment [1] was 1.08; in experiment [5], 2.73; in experiment [7], 0.588; in [8], 0.0025; in [9] it was -0.0392; in [10], 0.131. For the same compound, the z-score in [2] was -0.651 (inactive); in [3], -4.13 (inactive); in experiment [4] it was -1.09 (inactive); in [6], 0.112 (inactive).

Regarding `Cc1ccc(S[C@]2(C(=O)NCCN3CCOCC3)CC(=O)N(C(C)C)[C@@H]2c2ccc(CO)cc2I)cc1`, the composite z-score in experiment [1] is 1.5; in [5] it was 2.46; in experiment [7], 0.126; in experiment [8], -0.889; in experiment [9], 0.0467; in experiment [10], -0.0234. Also, the z-score was -2.73 (inactive) in [2], -1.75 (inactive) in experiment [3], -0.616 (inactive) in [4] and 3.42 (inactive) in [6].
